A selection: hits, their analogues and other compounds. The true share with any hit is near 8.9%.
ALDH1A1 block: qHTS Assay for Inhibitors of Aldehyde Dehydrogenase 1 (ALDH1A1). Aldehyde dehydrogenase 1A1 (Homo sapiens), P00352. Potency, µM (titrated, usually from 75.3 µM), for the others: at the highest dose activity, negative = inhibition, usual class: inhibitors. Purified ALDH1A1, NADH fluorescence, propionaldehyde substrate. 220,000 compounds, 7.3% hits; active = well fitted inhibition curve with a large enough effect, not every such curve was filed as active; inconclusive = small, poorly fitted or top-dose-only effect, or another doubt; inactive = no such curve, though single readings can be large or run the other way;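 also: potency is read from the fitted curve at half-maximal effect; plate controls were no enzyme wells and a reference inhibitor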
IMPase cell inh: qHTS Assay for Identifying the Cell-Membrane Permeable IMPase Inhibitors; Inositol monophosphatase 1 (Rattus norvegicus), P97697; CHO-M1 cells, IP1 accumulation, HTRF TR-FRET ratio; inhibition (IP1 accumulation), % at 46.1 µM; 120,000 tested, under 10 active; active = well fitted curve in the direction sought with a large enough effect in the signal ratio, not every such curve was filed as active; inconclusive = small, poorly fitted or top-dose-only effect, or a change in a side signal; inactive = no such curve, though single readings can be large or run the other way; the % refers to the signal ratio;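 also: cells stimulated with carbachol in lithium chloride buffer; plate controls were DMSO basal wells for no effect and reference inhibitor wells for full effect; higher means more IMPase inhibition seen as more IP1 and lower FRET ratio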
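CHO-M1, 2000 cells/well, cultured 16–30 h; cpd up to 46 uM; carbachol (50 uM solution, stimulation buffer w/ 50 mM LiCl, pH 7.4), 30 min 37C; IP-One TR-FRET, 10 min RT; Ex 320/Em 665, 620; Hill-fit AC50.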
HPGD inh: qHTS Assay for Inhibitors of HPGD (15-Hydroxyprostaglandin Dehydrogenase); 15-hydroxyprostaglandin dehydrogenase [NAD(+)] (Homo sapiens), P15428; Potency, µM, for the others: at the top dose activity change, negative = inhibition, hits mostly inhibitors; AID 894, 2007; 150,000 compounds, 4.3% hits; purified HPGD, NADH fluorescence kinetic, PGE2 substrate; active = well fitted inhibition curve with a large enough effect, not every such curve was filed as active; inconclusive = small, poorly fitted or top-dose-only effect, or another doubt; inactive = no such curve, though single readings can be large or run the other way; also: potency is read from the fitted curve at half-maximal effect
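20 nM HPGD preincubated 15 min at room temperature with compound in 50 mM Tris-HCl pH 8, 0.01% Tween 20. Started with 1 mM NAD+ and 30 uM prostaglandin E2; NADH fluorescence (360/450 nm) read 5 times over 30-s intervals, last minus first.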
ALOX12 inhib: qHTS Assay for Inhibitors of 12-hLO (12-human lipoxygenase). purified 12-hLO, xylenol orange hydroperoxide absorbance. AID 1452, 2008. Polyunsaturated fatty acid lipoxygenase ALOX12 (Homo sapiens), P18054. Potency, µM (titrated, usually from 57.1 µM), for inactives: at the top dose activity change, negative = inhibition, usual class: inhibitors. 150,000 compounds, 0.12% hits; also: potency is read from the fitted curve at half-maximal effect; nearly all actives have a fitted effect of over 55% in size
Target sequence (P18054 whole entry, looked up): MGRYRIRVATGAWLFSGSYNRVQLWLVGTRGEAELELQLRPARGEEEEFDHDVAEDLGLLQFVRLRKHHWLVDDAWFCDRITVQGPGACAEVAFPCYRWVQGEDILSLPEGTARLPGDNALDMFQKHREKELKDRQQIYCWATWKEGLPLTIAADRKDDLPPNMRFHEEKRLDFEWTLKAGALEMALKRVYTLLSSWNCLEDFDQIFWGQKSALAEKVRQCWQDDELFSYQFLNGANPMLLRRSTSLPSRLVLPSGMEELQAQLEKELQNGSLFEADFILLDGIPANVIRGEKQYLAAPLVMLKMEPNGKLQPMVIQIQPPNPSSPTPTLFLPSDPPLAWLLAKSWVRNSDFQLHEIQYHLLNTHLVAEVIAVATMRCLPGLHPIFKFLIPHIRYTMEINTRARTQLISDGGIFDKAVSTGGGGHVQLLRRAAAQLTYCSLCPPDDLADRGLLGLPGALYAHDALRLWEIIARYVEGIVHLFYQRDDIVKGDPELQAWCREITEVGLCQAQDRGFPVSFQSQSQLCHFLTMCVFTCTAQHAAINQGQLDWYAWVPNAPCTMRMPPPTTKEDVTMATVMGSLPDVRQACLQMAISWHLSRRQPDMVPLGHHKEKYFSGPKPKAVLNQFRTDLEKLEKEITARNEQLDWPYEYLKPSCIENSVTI
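Purified human 12hLO (150 nM final) was preincubated with compounds for 15 min at room temperature in 25 mM Hepes pH 7.0, 0.01% Triton X-100, then reacted with 40 uM arachidonic acid for 30 min. Hydroperoxide was detected with ferrous iron/xylenol orange.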
IMPase Li cell: qHTS Assay for Identifying the Cell-Membrane Permeable IMPase Inhibitors: Potentiation with Lithium | CHO-M1 cells, IP1 TR-FRET (IP-One), carbachol + lithium | Potency, µM (highest dose often 59.4 µM), for the others: at the top dose activity, negative = IMPase inhibition, usual class: inhibitors | 210,000 compounds, 0.35% hits;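 also: IP1 builds up when IMPase is blocked and the TR-FRET signal falls; potency is read from the fitted curve at half-maximal effect; plate controls were basal vehicle for no effect and high inhibitor control for full effect; nearly all actives have a fitted effect of over 50% in size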
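CHO cells stably expressing M1 receptor (2000/well, cultured 16–30 h) treated 30 min at 37C with compound plus low lithium. Cytosolic IP1 by TR-FRET (665/620 ratio and 620 channel) after 10 min lysis; AC50 by Hill fit.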
NPSR antagonist: qHTS Assay for Antagonists of the Neuropeptide S Receptor: cAMP Signal Transduction; Q6W5P4; CHO-NPSR cells, cAMP TR-FRET, antagonist mode; Potency, µM (highest dose often 38.3 µM), for the others: top-dose activity change, negative = inhibition, hits mostly inhibitors; 220,000 compounds, 1% hits; AID 1461, 2008; also: potency is read from the fitted curve at half-maximal effect; nearly all actives have a fitted effect of over 50% in size
An asterisk follows results filed as active; ? = inconclusive; . = not tested or not shown; [ ] = another dose, or the depositor's remark. Unless noted, calls follow the shape of the dose curve; as a rule, active = well fitted curve in the direction sought with a large enough effect; inconclusive = small, poorly fitted or top-dose-only effect, or another doubt; inactive = no such curve, though single readings can be large; an effect the other way counts as inactive or inconclusive. Unless noted, % is scaled to controls: 0 for no effect and ±100 for the full control effect.

SMILES	ALDH1A1 block	IMPase cell inh	HPGD inh	ALOX12 inhib	IMPase Li cell	NPSR antagonist
Cc1ccc(NNC2CC(=O)N(c3cccc(Cl)c3)C2=O)cc1 (configuration not stated)	25µM*	.	.	.	4%	-15%
O=C(CSc1ccc(-c2ccco2)nn1)NCCc1ccccc1	7.1µM*	.	.	.	1%	10%
Cc1ccc(NC(=O)CN2C(=O)N/C(=C/c3cc(C)n(-c4ccc(C(=O)O)cc4)c3C)C2=O)cc1	?	.	.	.	-7%	-16%
CC(=O)c1ccc(OCC(O)Cn2nnc3ccccc32)cc1 (configuration not stated)	-2%	5	-3%	0%	-8%[38.3 µM]	-21%[7.67 µM]
CN(C)Cc1ccccc1-c1ccc2ncnc(N(C)C)c2c1	3%	.	.	.	6%	.
O/N=C/c1ccccc1OCc1ccc(Cl)cc1	0%	-4	-8%	-18%	-5%[38.3 µM]	4%[46.1 µM]
O=C(Nc1ccc(N2CCCC2)c(Cl)c1)c1cccnc1	8.9µM*	7	-26%	2%	22%	-14%[46.1 µM]
Cc1ccc(S(=O)(=O)NNC(=O)CCC(=O)Nc2ccccc2)cc1	5%	3	-7%	8%	-1%[38.3 µM]	-12%[46.1 µM]
O=C(c1cc([N+](=O)[O-])cc([N+](=O)[O-])c1)N1CCN(Cc2ccc3c(c2)OCO3)CC1	?	.	.	.	?	2%
CCn1c(=O)cc(OCC(=O)N2CCCCCC2)c2ccccc21	?	5	32µM*	1%	-2%[38.3 µM]	-1%[46.1 µM]
Cc1c(C(=O)N2CC(C)OC(C)C2)sc2nc(-c3ccc(F)cc3)cn12 (configuration not stated)	-12%	-4	35µM*	-1%	2%[38.3 µM]	-8%[46.1 µM]
O=C(CCNc1ccc(Cl)c(C(F)(F)F)c1)c1ccco1	8.9µM*	?	-6%	-10%	30%[38.3 µM]	-14%[46.1 µM]
Cn1c(=O)cc(SCC(=O)N2CCCC2)c2ccc(Cl)cc21	?	-29	14µM*	2%	-22%[38.3 µM]	?
Cc1nc2c(C)cccc2cc1C(=O)N/N=C/c1ccc(C(=O)O)cc1	-9%	.	.	.	-5%	0%
CN1CCc2c(n(CC(O)CN3C(=O)c4ccccc4S3(=O)=O)c3ccccc23)C1=O (configuration not stated)	10µM*	?	-1%	2%	-3%	-2%[46.1 µM]
Cn1c(=O)cc(OCC(=O)NC2CCCCC2)c2ccccc21	?	1	-27%	-2%	-11%[38.3 µM]	2%[46.1 µM]
Cc1ccc(C(=O)N2CCC(Cc3ccccc3)CC2)cc1[N+](=O)[O-]	14µM*	.	.	.	14%	-20%
CCCCNC(=O)C(c1ccc(OCC(=O)OC)c(C(=O)OC)c1)N(CCOC)C(=O)CCCCCN1C(=O)NC(c2ccc(-c3ccccc3)cc2)C(C(=O)OCc2ccccc2)=C1C (configuration not stated)	-2%	.	-16%	-2%	1%	-17%
CCCc1nc(SCc2ccccc2Cl)n[nH]1	-4%	-6	13µM*	4%	2%[38.3 µM]	13%[46.1 µM]
COc1ccc(Cl)cc1NC(=O)CN1CCCC1	10µM*	.	.	.	13%	7%
Fc1cccc(NC(=S)NNc2c3ccccc3nc3ccccc23)c1	3.2µM*	.	.	.	12%	-31%
Cn1c(CC(=O)NC(C)(C)CO)c(Sc2ccccc2)c2ccccc21	-1%	.	-11%	2%	2%	-12%
N#Cc1c(N)nc2c(c1N)CC(COc1ccccc1)O2 (configuration not stated)	-7%	-4	-16%	-1%	-12%[38.3 µM]	1%[46.1 µM]
NCCNC(=O)Cc1ccc(NC(=O)Cc2ccc(Nc3ncnc4c3ncn4[C@@H]3O[C@H](CO)[C@@H](O)[C@H]3O)cc2)cc1	-5%	.	.	.	-8%	.
CC1(c2nnc(-c3ccc(Cl)cc3)o2)CC(c2cccc(Cl)c2)=NO1 (configuration not stated)	.	.	.	.	.	1%
CCOC(=O)C1=C(C)NC(=S)NC1c1ccsc1 (configuration not stated)	7.1µM*	.	.	.	0%	16%
CCOc1ccc(C(=O)OCCN(CC)CC)cc1	-7%	-4	-10%	0%[0.00818 µM]	0%	3%[46.1 µM]
COc1ccc(-n2nnnc2Sc2ccc(S(=O)(=O)N3CCOCC3)cn2)cc1	2.8µM*	-9	7.1µM*	-6%	15%[38.3 µM]	0%[46.1 µM]
